Prx2 Sm inh – Schistosoma Mansoni Peroxiredoxins (Prx2) | S. mansoni Prx2 activity coupled to TGR/GSH (TGR is thioredoxin glutathione reductase), NADPH fluorescence loss, qHTS | Potency, µM | 0.07% of 65,000 active
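Enzyme mix: 100 uM NADPH, 25 nM TGR, 700 uM GSH, 50 nM Prx2 in 100 mM phosphate pH 7.4, 10 mM EDTA, 0.01% Tween-20. 15 min RT with compound; NADPH/GSH added, H2O2 starts reaction; NADPH fluorescence read 8 min.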
AmpC inh no det – Promiscuous and Specific Inhibitors of AmpC Beta-Lactamase (assay without detergent) | AmpC nitrocefin hydrolysis, absorbance 480 nm, no detergent | Potency, µM (series often up to 28.7 µM), for the others: at the highest dose activity change, negative = inhibition | 1.8% of 71,000 active; also: % of control where 0% means no effect
Target sequence (P00811 whole entry, looked up): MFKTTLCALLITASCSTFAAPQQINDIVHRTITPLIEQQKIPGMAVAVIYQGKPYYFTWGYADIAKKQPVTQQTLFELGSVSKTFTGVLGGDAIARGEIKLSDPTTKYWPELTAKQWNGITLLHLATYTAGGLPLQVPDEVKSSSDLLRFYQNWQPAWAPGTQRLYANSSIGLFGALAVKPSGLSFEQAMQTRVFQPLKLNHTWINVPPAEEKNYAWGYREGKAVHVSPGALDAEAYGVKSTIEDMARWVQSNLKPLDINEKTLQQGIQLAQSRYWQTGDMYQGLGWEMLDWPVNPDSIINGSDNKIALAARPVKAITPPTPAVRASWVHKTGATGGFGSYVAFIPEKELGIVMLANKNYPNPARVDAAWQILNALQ
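AmpC, 20 mM phosphate pH 7.0; 15 min cpd preinc, RT; start with nitrocefin (800 uM stock); A480 kinetic read, 20 s intervals, 4 min. No-enzyme wells = negative control.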
AmpC det inh – Promiscuous and Specific Inhibitors of AmpC Beta-Lactamase (assay with detergent) | P00811 | purified AmpC, nitrocefin hydrolysis with detergent | Potency, µM (series often up to 28.7 µM), for the others: top-dose activity change, negative = inhibition | 0.09% of 71,000 active; active = well fitted curve in the direction sought with a large enough effect; inconclusive = small, poorly fitted or top-dose-only effect; also: % is scaled to controls: 0 for no effect and ±100 for the full control effect
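E. coli AmpC (5.3 nM) in 20 mM phosphate pH 7.0 with 0.01% Triton X-100, preincubated 15 min RT with compound; nitrocefin (2 uL of 800 uM stock) hydrolysis followed by 480 nm absorbance every 20 s over 4 min.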
Anthrax LT inh – qHTS Assay for Anthrax Lethal Toxin Internalization | Cells, anthrax lethal toxin internalization, FRET ratio (460/530) | Potency, µM (series often up to 40 µM), for the others: at the highest dose activity change, negative = inhibition, most hits filed as inhibitors | 0.67% of 70,000 active | AID 912, 2007; also: % is scaled to controls: 0 for no effect and ±100 for the full control effect; nearly all actives have a fitted effect of over 50% in size
* marks the source's active call; other numbers are inactive results; ? = inconclusive; nt = no result shown; ! = not active in a repeat; [ ] = dose if it differs, or a comment. Shown are actives, neighbours in structure and some others; about 2.4% of the full set was active somewhere. Unless noted, calls follow the shape of the full dose curve. Potency is read from the fitted curve at half-maximal effect.

SMILES	Prx2 Sm inh	AmpC inh no det	AmpC det inh	Anthrax LT inh
CN(C)c1ccc(/C=C2/C(=O)Nc3ccccc32)cc1	>57	19%	0%	13µM*
O=C(Cc1cccs1)Nc1nnc(CCc2ccccc2)s1	>57	-23%	-3%	-3%
CCC(C)[C@@H](C(=O)Nc1ccc(OC)c(OC)c1)N1Cc2ccccc2C1=O (some centres undefined)	>57	4µM*[single pt active]	13%	9%
O=S(=O)(NCCNC/C=C\c1ccc(Br)cc1)c1cccc2cnccc12	nt	20%	-5%	?
CCN(CC)C(=O)N[C@H]1C[C@H]2c3cccc4[nH]cc(c34)C[C@@H]2N(C)C1	>57	11%	-2%	-13%
O=c1cc(-c2ccc(O)c(O)c2)oc2cc(O)cc(O)c12	>26	0.5µM*!	-1%	?
COc1cc2cc(C(c3nnnn3C3CCCC3)N3CCc4ccccc43)c(=O)[nH]c2cc1OC (centres undefined)	>57	118%	20%	?
CN(C)c1ncc2nc(-c3cccs3)c(=O)n(C3CC3)c2n1	>57	13%	-2%	?
CCOC(=O)CCc1c(C)n(CC)c2ncnn2c1=O	>57	4µM*[single pt active]	12%	-3%
CO[C@@H]1/C=C\O[C@]2(C)Oc3c(C)c(O)c4c(O)c(c(/C=N\N5CCN(C)CC5)c(O)c4c3C2=O)NC(=O)/C(C)=C\C=C/[C@H](C)[C@H](O)[C@H](C)[C@H](O)[C@H](C)[C@H](OC(C)=O)[C@@H]1C	>57	114%	-1%	-9%
Cc1cc(NC(=O)C2CCCN(S(=O)(=O)c3c(C)noc3C)C2)no1 (centres undefined)	>57	4µM*[single pt active]	13%	-5%
COc1cccc(C2CC(c3c(Cl)cccc3Cl)n3nc(N)nc3N2)c1 (centres undefined)	>57	4µM*[single pt active]	13%	3%
Cc1ccc(NC(=O)C2CCCN2S(=O)(=O)c2ccc3c(c2)CCC(=O)N3)cc1Cl (centres undefined)	>57	4µM*[single pt active]	12%	-10%
CN1CC=C(c2c[nH]c3ccccc23)CC1	>57	4µM*[single pt active]	11%	-13%
O=C(NCCN1C(=O)C2C3C=CC(C3)C2C1=O)N1CCOCC1 (centres undefined)	>57	4µM*[single pt active]	12%	-7%
O=C(Nc1cccc(F)c1)N1CCCC2(CCN(C(=O)c3cnccn3)CC2)C1	>57	-1%	-1%	1%
N[C@H](C(=O)O)[C@H](OCc1ccccc1)C(=O)O	>57	11%	-4%	6%
CCOC(=O)C1CCCN(c2c(N3CCN(c4ccccn4)CC3)c(=O)c2=O)C1 (centres undefined)	>57	4µM*[single pt active]	11%	1%
O=C(Cc1coc2cc3c(cc12)CCC3)OCc1cc(=O)n2c(n1)sc1ccccc12	>57	10µM*	-1%	0%
O=c1[nH]c2cc3c(cc2cc1C(c1nnnn1C1CCCC1)N1CCCc2ccccc21)OCCO3 (centres undefined)	>57	-3%	-3%	7.9µM*
CCOC(=O)C1CCCN(c2c(NCCCN(C)c3ccccc3)c(=O)c2=O)C1 (centres undefined)	>57	42%	11%	?
CC(C)(C)C(=O)C1C(=O)c2ccccc2C1=O	nt	-18%	12%	7%
Cc1ccccc1-c1noc(-c2ccc(O)cc2)n1	nt	-7%	-3%	10µM*
COc1ccc(CCNC(=O)C2(C)CCC(=O)N2CCC(C)C)cc1OC (centres undefined)	>57	4µM*[single pt active]	18%	-21%
O=C(O)c1ccccc1-c1c2cc(Br)c(=O)cc-2oc2[c]([Hg])c(O)c(Br)cc12	0.037*	-17%[12.8 µM]	-3%[12.8 µM]	?
SMILES	Prx2 Sm inh	AmpC inh no det	AmpC det inh	Anthrax LT inh
c1ccc(-c2nnc3sc(CN4CCC5(CC4)OCCO5)cn23)cc1	>57	5%	-4%	8%
COc1cccc(C2CC(c3c(F)cccc3Cl)n3nc(N)nc3N2)c1 (centres undefined)	>57	35%	-2%	-18%
CSCC[C@@H](C(=O)Nc1ccc2c(c1)OCCO2)N1Cc2ccccc2C1=O	>57	4µM*[single pt active]	8%	-7%
CCOC(=O)C1CCN(C(=O)c2ccc(Cl)c(NC3=NC4CS(=O)(=O)CC4S3)c2)CC1 (centres undefined)	>57	4µM*[single pt active]	12%	1%
O=C(NCCN1C(=O)C2C3C=CC(C3)C2C1=O)Nc1ccccc1O (centres undefined)	>57	4µM*[single pt active]	14%	-6%
Cc1ccc([C@@]2(C)CC/C(=N/N=C3\CC[C@](C)(c4ccc(C)c(C)c4)c4cc(C)c(C)cc43)c3cc(C)c(C)cc32)cc1C	>57	1%[5.75 µM]	-3%[5.75 µM]	-1%[8 µM]
OC(COc1ccc(Cl)c2ccccc12)CN1CCN(c2ccccn2)CC1 (centres undefined)	>57	84%	7%	10µM*
COCC(=O)N1CCC[C@@]2(CCN(Cc3cc(C(F)(F)F)cc(C(F)(F)F)c3)C2)C1	>57	104%	8%	-2%
CC1=c2c(oc3cc(O)c(Nc4c(C)cc(O)cc4O)c(C)c23)=CC(=O)C1=Nc1c(C)cc(O)cc1O	>57	-25%[5.75 µM]	-2%[5.75 µM]	-6%[8 µM]
O=c1oc2c(O)c(O)cc3c(=O)oc4c(O)c(O)cc1c4c23	>57	7.9µM*	?	?
COc1ccc(Cc2nnc(NC(=O)Cc3cccs3)s2)cc1OC	>57	13µM*	-2%	-3%
CN[C@H]1[C@H]2[C@H]3CCN2C[C@@H]1O3	>57	6%	1%	?
COc1ccccc1Nc1nc(-c2cccs2)cs1	nt	7.9µM*[single pt active]	-5%	?
Cc1noc(NS(=O)(=O)c2ccc(NC(=O)CSc3ncccn3)cc2)c1C	6.8*	-8%	3%	4%
COc1ccccc1NC(=O)N1CCN(c2ccc3nncn3n2)CC1	>57	4µM*[single pt active]	15%	6%
Cc1ccc2c(CC(=O)OCc3csc(C)n3)coc2c1	>57	37%	-4%	3%
Cn1c(=O)c(-c2ccc(Cl)cc2)nc2cnc(N3CCNCC3)nc21	>57	44%	2%	?
N#Cc1cccc(-c2nc3cnc(N4CCOCC4)nc3n(C3CC3)c2=O)c1	>57	7%	1%	?
CC1(C)CCC[C@@]2(C)[C@@H]1CC[C@]1(C)OC(=O)C[C@@H]21	>57	55%	13%	?
COC(=O)c1cc2sccc2n1CC(=O)N1CCCc2ccccc21	>57	15%	-6%	10µM*
COc1ccc(OC)c(Nc2nc(-c3cccs3)cs2)c1	>57	4%	13%	?
CCN1CCN(C(=O)N[C@H](C(=O)N[C@@H]2C(=O)N3C(C(=O)O)=C(CSc4nnnn4C)CS[C@@H]23)c2ccc(O)cc2)C(=O)C1=O	>57	-11%[12.8 µM]	-4%[12.8 µM]	-4%[3.58 µM]
CN1CCN(C(=O)c2cn(C)c3ccc(S(=O)(=O)N(C)C4CCCCC4)cc3c2=O)CC1	>57	27%	12%	-23%
[C-]#[N+]/C(C#N)=C\c1cc(C(C)(C)C)c(O)c(C(C)(C)C)c1	nt	nt	nt	0.1µM*
COCCn1c(=O)cnc2cnc(N(C)C)nc21	>57	6%	-1%	-7%
COc1ccc2c(c1)[C@]13CCCC[C@@H]1[C@H](C2)NCC3	>57	1%	-1%	23%
O=C(Nc1ccccc1-c1nc2ccccc2o1)c1ccc2c(c1)OCCO2	>57	-21%	5%	-17%
COc1ccc(-c2nc3cnc(OC)nc3n(-c3ccccc3)c2=O)cc1	>57	10%	1%	?
COc1ccccc1CN1CC2(CCN(C(=O)c3ccncc3)CC2)C1	>57	3%	-1%	?

Screening data (PubChem)
